Reference: PubChem BioAssay AID2552 (National Center for Advancing Translational Sciences (NCATS), 2010)
Calls of active or inactive are those of the source. No rule for the calls is given here.

Each molecule was assayed against Thyroid hormone receptor beta (Homo sapiens) (UniProt P10828) (assay: Irreversible Binding Assay for Inhibitors of the Interaction of Thyroid Hormone Receptor and Steroid Receptor Coregulator 2). Conditions: TRb LBD-SRC2 peptide FP after dialysis, at 100 µM.
Chain of Thyroid hormone receptor beta (Homo sapiens) (P10828 whole entry, looked up, the tested form may be a part): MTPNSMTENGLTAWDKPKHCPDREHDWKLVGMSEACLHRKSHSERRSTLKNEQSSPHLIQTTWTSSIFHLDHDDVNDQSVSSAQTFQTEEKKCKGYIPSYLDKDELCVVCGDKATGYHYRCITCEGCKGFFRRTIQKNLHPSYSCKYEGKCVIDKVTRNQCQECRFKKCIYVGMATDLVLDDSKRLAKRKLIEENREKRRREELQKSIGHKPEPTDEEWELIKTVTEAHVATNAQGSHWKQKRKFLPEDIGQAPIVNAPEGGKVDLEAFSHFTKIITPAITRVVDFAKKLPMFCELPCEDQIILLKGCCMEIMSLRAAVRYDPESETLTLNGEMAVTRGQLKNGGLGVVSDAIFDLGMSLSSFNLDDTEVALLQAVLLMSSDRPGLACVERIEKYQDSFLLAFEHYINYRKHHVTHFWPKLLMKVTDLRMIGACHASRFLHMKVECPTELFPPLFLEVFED
From the text: NIH Molecular Libraries Probe Production Network [MLPCN] NIH Chemical Genomics Center [NCGC] MLPCN Grant: DK058080 Assay Provider: R. Kip Guy, St. Jude Children's Research Hospital NCGC Assay Overview: Thyroid receptor (TR) regulates many homeostatic processes including basal metabolism, cardiovascular function, body weight, and lipid trafficking. TR modulators are potential therapeutics for obesity and hyperlipidemias but current thyroid analogs have undesirable side effects, particularly cardiac stimulation. To identify whether inhibitors irreversibly block the interaction of TR with the steroid receptor coregulator 2 (SRC2), a fluorescence polarization assay was used (Arnold et al., 2006). […]
NCGC Assay Protocol Summary: One milliliter TRb (1 uM) was incubated with DMSO (4 %), SRC2-2 peptide (100 uM) or compound (100 uM) for 3 hr in assay buffer (20 mM Tris hydrochloride, pH 7.4, 100mM NaCl, 10% glycerol, 1mM EDTA, 0.01% NP-40, 1mM DTT, 1uM T3 and 4% DMSO). […] The protein samples were concentrated using a 10K spin filter column (Amicon Ultra, Millipore) and then quantified by Bradford analysis. For each sample, 20 uL assay buffer containing 2 uM TRb and 40 nM SRC2 Texas Red probe was incubated in a 384 well plate for 3 hr at ambient temperature and read by an Envision (Perkin Elmer) to detect fluorescence polarization of SRC2-2 Texas Red (555 nm excitation and 632 nm emission). […]
For `CC1(C)C2CCC1(C)C(NC(=O)COC(=O)c1ccc(S(C)(=O)=O)c([N+](=O)[O-])c1)C2` (stereo unspecified), the activity change, negative = inhibition was -96% (active).
